This is part of a sample that, as a whole, favours compounds with a hit. Of some 83,000 tested, about 20% had one in any assay.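 Results are percent growth after 48 hours of single-concentration exposure. 100 means growth as in untreated cells, lower positive values show inhibition; negative values down to -100 show cell death.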 Unmarked numbers belong to inactive results. The source made the active and inactive calls. How the source made its calls: active means growth percent below 10; inactive means the rest.

Test systems include DU-145 prostate; K-562 leukemia; MALME-3M melanoma; MDA-MB-231 breast; RXF 393 renal; SF-268 CNS; SF-295 CNS; SF-539 CNS; UACC-257 melanoma; M14 melanoma.
What all share (test): NCI-60 one-dose screen, 48 h (100 = growth as untreated, 0 = no growth, -100 = all killed)
What all share (conditions): 10 µM unless noted

With `Clc1ccc2c(NCCNC34CC5CC(CC(C5)C3)C4)ccnc2c1`, the growth was -42.7% (active) in the assay on DU-145 prostate; 2.05% (active) in the assay with K-562 leukemia; -80.4% (active) with MALME-3M melanoma; -72.1% (active) with MDA-MB-231 breast; -86.4% (active) in the assay with RXF 393 renal; -62.2% (active) in the assay with SF-268 CNS. The growth was -90.9% (active) in the assay on SF-295 CNS, -89.7% (active) in the assay with SF-539 CNS, -66.3% (active) in the assay with UACC-257 melanoma and -83.5% (active) in the assay on M14 melanoma.
For `COc1cc(C2CC(c3cc(OC)c(OC)c(OC)c3)=Nc3c(N)nc(N)nc3N2)ccc1Oc1nc(Nc2ccc(F)cc2)nc(N(C)C)n1` (stereo not given), the growth is 70.7% with DU-145 prostate; 15.1% in the assay on K-562 leukemia; 78.6% in the assay on MALME-3M melanoma; 24.6% in the assay with MDA-MB-231 breast; 26.5% with RXF 393 renal; 63.5% with SF-268 CNS. The growth in the assay on SF-295 CNS is 61.3%; in the assay with SF-539 CNS it was 62%; in the assay with UACC-257 melanoma it was 58.9%; in the assay with M14 melanoma, 66.5%.
For `COc1ccc2c(c1)C(Sc1ccc(Cl)cc1)c1c(nc(N)c(C#N)c1N)O2` (stereo not given), the growth with DU-145 prostate was 86%; in the assay with K-562 leukemia, 47.6%; in the assay on MALME-3M melanoma, 82.2%; in the assay on MDA-MB-231 breast, 56.4%; with RXF 393 renal, 56.4%; in the assay on SF-268 CNS it was 46%. Also, the growth in the assay on SF-295 CNS is 55.7%; in the assay with SF-539 CNS, 61.8%; in the assay with UACC-257 melanoma, 104%; with M14 melanoma, 66.4%.
On to `S=C(NCCc1ccccc1)Nc1ccc(OCc2nc3ccc(Cl)cc3[nH]2)cc1`, for which the growth is 37.3% in the assay with DU-145 prostate; 10.1% in the assay on K-562 leukemia; 56.5% in the assay with MALME-3M melanoma; 9.6% (active) in the assay on MDA-MB-231 breast; -12.6% (active) with RXF 393 renal; 52.8% in the assay on SF-268 CNS. Besides, the growth was 60.4% with SF-295 CNS, 17.8% in the assay with SF-539 CNS, 74.1% in the assay with UACC-257 melanoma and 46.7% with M14 melanoma.
As for `CCOc1ccccc1NC(=O)N/C(N)=N/c1nc2ccccc2s1`, the growth was -4% (active) with DU-145 prostate; 10.1% in the assay on K-562 leukemia; 42% in the assay with MALME-3M melanoma; 0.962% (active) with MDA-MB-231 breast; 48.7% in the assay on RXF 393 renal; 27.3% in the assay with SF-268 CNS. Besides, the growth in the assay on SF-295 CNS is 3.78% (active); in the assay with SF-539 CNS it was -27.7% (active); with UACC-257 melanoma, 52.2%; with M14 melanoma it was 13.4%.
Turning to `COc1ccc2[nH]c(=O)c(CSc3ccccc3Nc3nccc(-c4ccc(C(F)(F)F)cc4)n3)cc2c1`, the growth in the assay on DU-145 prostate is 27.3%; in the assay with K-562 leukemia, 19.5%; with MALME-3M melanoma it was 47.4%; in the assay on MDA-MB-231 breast, 31.6%; with RXF 393 renal it was -41.2% (active); in the assay on SF-268 CNS, 19.5%. Besides, the growth is 5.31% (active) in the assay on SF-295 CNS, 0.901% (active) with SF-539 CNS, 50.3% with UACC-257 melanoma and 52.3% with M14 melanoma.
For `O=C(CSc1nc2c(c(=O)[nH]1)CCCC2)Nc1ccccc1C(=O)O`, the growth with DU-145 prostate was 110%; with K-562 leukemia, 95.8%; in the assay with MALME-3M melanoma it was 96.7%; in the assay on MDA-MB-231 breast, 109%; in the assay on RXF 393 renal it was 108%; with SF-268 CNS, 106%. For the same compound, the growth in the assay with SF-295 CNS is 100%; with SF-539 CNS, 97.9%; in the assay with UACC-257 melanoma, 109%; in the assay with M14 melanoma, 108%.
As for `O=C(Nc1ccc(S(=O)(=O)N2CCCCC2)cc1)C(Cl)Cl`, the growth in the assay on DU-145 prostate was 104%; in the assay with K-562 leukemia, 111%; in the assay with MALME-3M melanoma it was 99.3%; in the assay with MDA-MB-231 breast, 109%; with RXF 393 renal, 115%; with SF-268 CNS it was 105%. Moreover, the growth was 106% in the assay with SF-295 CNS, 107% with SF-539 CNS, 101% with UACC-257 melanoma and 112% with M14 melanoma.
Turning to `CC1=C(C(=O)OCc2ccccc2)C(c2ccc(N(C)C)cc2)n2c(nc3ccccc32)N1` (stereo not given), the growth in the assay on DU-145 prostate was 99.6%; with K-562 leukemia, 58%; with MALME-3M melanoma, 75.9%; in the assay with MDA-MB-231 breast it was 91.6%; in the assay with RXF 393 renal it was 74.6%; in the assay with SF-268 CNS, 81.7%. Besides, the growth in the assay on SF-295 CNS was 57.3%; in the assay with SF-539 CNS, 86.4%; in the assay with UACC-257 melanoma, 85.7%; in the assay on M14 melanoma it was 80.4%.
Take `Cc1ccc2c(c1)nc(-c1ccccc1)n2CC(=O)N=Nc1c(O)[nH]c2ccc(Cl)cc12`: the growth with DU-145 prostate was -38% (active); in the assay with K-562 leukemia, -3.37% (active); with MALME-3M melanoma it was -28.6% (active); in the assay on MDA-MB-231 breast it was -80.5% (active); in the assay on RXF 393 renal, -88.4% (active); with SF-268 CNS it was 2.28% (active). In addition, the growth in the assay on SF-295 CNS is -62.4% (active); with SF-539 CNS, -90.3% (active); with UACC-257 melanoma, -28.2% (active); with M14 melanoma it was -28.4% (active).
In the case of `O=C(N=Nc1c(O)[nH]c2ccc(Cl)cc12)c1ccc2nc(-c3ccc(Cl)cc3)[nH]c2c1`, the growth in the assay on DU-145 prostate was 5.09% (active); with K-562 leukemia, 8.93% (active); in the assay with MALME-3M melanoma, -1.72% (active); with MDA-MB-231 breast, -79.9% (active); in the assay with RXF 393 renal, -27.7% (active); in the assay with SF-268 CNS it was 0.662% (active). The growth was -12.5% (active) with SF-295 CNS, -93.6% (active) with SF-539 CNS, 57.8% with UACC-257 melanoma and -6.49% (active) with M14 melanoma.
Regarding `CS(=O)(=O)Nc1cc(-c2ccc3ncnc(Nc4ccc(OCc5cccnc5)c(Cl)c4)c3c2)cnc1Cl`, the growth in the assay on DU-145 prostate is 16.5%; in the assay on K-562 leukemia, 9.57% (active); in the assay on MALME-3M melanoma, -34.8% (active); with MDA-MB-231 breast, -57.9% (active); in the assay on RXF 393 renal it was 0.962% (active); with SF-268 CNS, 14.6%. Further, the growth in the assay with SF-295 CNS was -14.9% (active); in the assay with SF-539 CNS it was -38% (active); in the assay on UACC-257 melanoma it was 1.79% (active); with M14 melanoma, 2.98% (active).
For `CC(Nc1ncnc2ccc(-c3ccc4oc(N)nc4c3)cc12)c1ccccc1` (stereo not given), the growth in the assay with DU-145 prostate is 14%; in the assay on K-562 leukemia, 7.11% (active); in the assay with MALME-3M melanoma, -26.5% (active); with MDA-MB-231 breast, -38% (active); in the assay on RXF 393 renal it was -77.9% (active); in the assay with SF-268 CNS, 35.6%. Besides, the growth with SF-295 CNS was -17.4% (active); in the assay with SF-539 CNS, -89.4% (active); in the assay on UACC-257 melanoma it was 73.4%; with M14 melanoma, 23.7%.

(Values after PubChem BioAssay (NCI).)
